FBPA Giardia inh = blocks Giardia fructose-bisphosphate aldolase activity; purified Giardia FBPA; Potency, µM (doses to about 59.6 µM), usual class: inhibitors; A8B2U2; AID 2451; 290,000 tested, 0.71% active; further: nearly all actives have a fitted effect of over 55% in size
Target sequence (A8B2U2 whole entry, looked up): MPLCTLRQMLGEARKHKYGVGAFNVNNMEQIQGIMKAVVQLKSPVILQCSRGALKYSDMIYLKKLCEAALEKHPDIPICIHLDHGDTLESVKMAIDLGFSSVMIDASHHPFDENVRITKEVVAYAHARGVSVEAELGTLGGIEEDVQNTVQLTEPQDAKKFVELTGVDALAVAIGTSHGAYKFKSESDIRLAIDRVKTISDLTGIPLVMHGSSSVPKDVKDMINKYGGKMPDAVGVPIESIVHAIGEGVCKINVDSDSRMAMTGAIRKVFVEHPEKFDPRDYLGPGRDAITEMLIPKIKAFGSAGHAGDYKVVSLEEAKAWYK
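Giardia FBPA (40 nM reagent) was preincubated 10 min at RT with compound (up to 57.5 uM final), then substrate plus GAPDH/TPI/NAD/arsenate coupling system with diaphorase/resazurin was added; resorufin fluorescence (525/598 nm) was read after 20 min.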
HCV inh = blocks hepatitis C virus; Huh7.5.1 HCVcc-Cre infection, luciferase reporter, 44 h; Potency, µM (series often up to 41.8 µM), usual class: inhibitors; 340,000 tested, 3.4% active
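Cells seeded at 1,000/well and cultured 4 h, then compounds added followed by HCVcc-Cre virus (~0.5 moi). After 44 h further culture, luciferase substrate was added, plates held 15 min at room temperature, and luminescence read for 15 sec.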
HCMV inh = inhibitors of human cytomegalovirus | 410,000 tested, 4.5% active | activity change, negative = inhibition, % at 57.5 µM | HFF cells, HCMV-luciferase reporter, 72 h; stronger effect = lower value; in the data active means activity change below about -60%; inconclusive means no clear call, values can overlap the other calls; inactive means above about -39%
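Compounds were evaluated in HFFs infected with an HCMV luciferase reporter virus (MOI 1 PFU/cell). Luciferase in lysates collected 72 h post infection served as the replication measure.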
Marburg entry inh = blocks Marburg virus binding to or entry into cells | AID 540276 | Potency, µM (highest dose often 37.8 µM), hits mostly inhibitors | Marburg virus pseudotyped entry inhibition, cell reporter | 300,000 tested, 1.8% active; calls by dose curve; tested in HEK293 cells
Lassa entry inh = Lassa virus entry inhibition | 300,000 tested, 1.2% active | Potency, µM (highest dose often 37.9 µM), hits mostly inhibitors | Lassa virus pseudotype entry inhibition, cell reporter; calls by dose curve; tested in HEK293 cells; further: nearly all actives have a fitted effect of over 50% in size
FMDV inh = blocks foot and mouth disease virus; FMDV antiviral cell-based qHTS; Potency, µM (highest dose often 57.9 µM), actives largely listed as inhibitors; 410,000 tested, 1.2% active; AID 1159524; calls by dose curve; tested in HEK293T cells; further: read-out not given here; nearly all actives have a fitted effect of over 45% in size
Large screens that a line does not name were inactive. A selection: hits, their analogues and other compounds. The true share with any hit is near 8.3%. Unless noted, the call rests on the fitted dose curve; in most records, active means well fitted curve in the direction sought with a large enough effect; inconclusive means small, poorly fitted or top-dose-only effect, or another doubt; inactive means no such curve, though single readings can be large; an effect the other way counts as inactive or inconclusive.

CC1CCCCN1Cc1nc2c(c(=O)n(C)c(=O)n2C)n1CCc1ccccc1 (centres undefined)	HCMV inh -66.9
COc1ccc(C)cc1NC(=O)C1COc2ccccc2O1 (centres undefined)	HCV inh inconclusive, Marburg entry inh inconclusive
O=C(Nc1ccc(S(=O)(=O)N2CCCC2)cc1)c1cccs1	HCMV inh inconclusive, Lassa entry inh inconclusive
COc1cc(Cl)c(NS(=O)(=O)c2ccc3c(c2)CC(C)N3C(=O)C2CCC2)c(OC)c1 (centres undefined)	HCMV inh -86.3, Lassa entry inh inconclusive, FMDV inh inconclusive (no result: FBPA Giardia inh, HCV inh, Marburg entry inh)
COC(=O)c1sccc1NC(=O)c1ccncc1	Marburg entry inh 0.1µM
Clc1ccc(-c2nc(N3CCCCC3)nc3ccccc23)cc1	Marburg entry inh inconclusive
CC#CCN1c2ccccc2[C@]23C[C@@H](C(=O)OC)N(S(=O)(=O)c4cccs4)C2=NC(C(=O)OC)=C(C(=O)OC)[C@H]13	none (no result: HCV inh, HCMV inh, Marburg entry inh, Lassa entry inh, FMDV inh)
CC1(C)O[C@H]2CC(=O)OC[C@]23[C@H]2CC[C@@]4(C)[C@H](c5ccoc5)OC(=O)[C@H]5O[C@]54[C@]2(C)C(=O)C[C@@H]13	none (no result: FBPA Giardia inh, HCV inh, HCMV inh, Marburg entry inh, Lassa entry inh)
O=C(Nc1ccc(F)cc1)N1CCCN(c2ccc(C(F)(F)F)cn2)CC1	HCV inh inconclusive, HCMV inh -62, Marburg entry inh inconclusive
CC1=C(C(=O)OCc2ccccc2)C(c2ccccc2Cl)NC(=O)N1C (centres undefined)	HCV inh inconclusive, FMDV inh 18µM
COc1ccc(-c2noc(C3CCCN(C(=O)Nc4ccccc4)C3)n2)cc1 (centres undefined)	HCV inh inconclusive (no result: Marburg entry inh, Lassa entry inh)
COC1C[C@@H](O[C@@H]2C(C)C(=O)OC(C)C(C)[C@H](OC(C)=O)C(C)C(=O)[C@@]3(CO3)CC(C)C(OC3OC(C)CC(N(C)C)[C@H]3OC(C)=O)C2C)OC(C)[C@@H]1OC(C)=O (some centres undefined)	none (no result: HCV inh, HCMV inh, Marburg entry inh, Lassa entry inh)
COc1ccc(-c2nc3cnc(OC)nc3n(-c3ccccc3)c2=O)cc1	none (no result: HCV inh, HCMV inh, Marburg entry inh, Lassa entry inh)
CN1CCN(CC(O)COc2ccc(Cl)cc2)CC1 (centres undefined)	none
Cc1ccccc1/[N+]([O-])=C/c1cccs1	none (no result: Marburg entry inh, Lassa entry inh)
Cc1ccc(CN2CC(C(=O)Nc3ccc(S(=O)(=O)N4CCCCC4)cc3)CC2=O)cc1 (centres undefined)	HCMV inh -68, Lassa entry inh inconclusive (no result: FBPA Giardia inh)
COC(=O)c1[nH]c2ccc(C)cc2c1NC(=O)CN1CCN(c2ccc(F)cc2)CC1	HCV inh inconclusive, HCMV inh -83, Marburg entry inh inconclusive, Lassa entry inh 13µM, FMDV inh 25µM
COc1ccc(S(=O)(=O)c2c(Nc3ccccc3F)sc(C(=O)c3cccc(OC)c3)c2N)cc1	Lassa entry inh inconclusive (no result: FBPA Giardia inh, HCV inh, Marburg entry inh)
Clc1cccc(Nc2ncnc3ccc(Br)cc23)c1	HCV inh inconclusive, HCMV inh -62.5, Marburg entry inh inconclusive (no result: FMDV inh)
Cc1c(NC(C)C)c(=O)n(-c2ccccc2)n1C	HCV inh 0.56µM (no result: Marburg entry inh, Lassa entry inh)
C[C@@H]1CN([C@@H](C)CO)C(=O)CCCn2cc(nn2)CO[C@H]1CN(C)C(=O)Nc1ccccc1F	none (no result: FBPA Giardia inh, HCV inh, Marburg entry inh, Lassa entry inh, FMDV inh)
COC(=O)c1cc(NC(=O)c2c(F)c(F)c(F)c(F)c2F)cc(C(=O)OC)c1	HCV inh 13µM, HCMV inh -63, Marburg entry inh inconclusive, Lassa entry inh inconclusive
O=C(CSc1nnnn1C1CC1)N1CCN(c2cccc(Cl)c2)CC1	HCV inh 13µM (no result: FBPA Giardia inh, Marburg entry inh, Lassa entry inh)
Cc1ccc(S(=O)(=O)Nc2ccc3c(c2)C(=O)N([C@@H](C)CO)C[C@@H](C)[C@@H](CN(C)CC2CC2)OCCCC[C@@H](C)O3)cc1	FMDV inh inconclusive (no result: FBPA Giardia inh, HCV inh, Marburg entry inh, Lassa entry inh)
CCc1ccc(NC(=O)CSc2nccn2-c2ccc(OC)cc2)cc1	HCMV inh -100 (no result: FBPA Giardia inh, HCV inh, Marburg entry inh)
C=CCC12OC3(OC)CC1[C@H](C)[C@@H](c1ccccc1)C2[C@@]3(C)O (some centres undefined)	none (no result: FBPA Giardia inh, HCV inh, HCMV inh, Lassa entry inh, FMDV inh)
CC1=CC(=O)OC1Cc1ccc2ccccc2n1 (centres undefined)	none (no result: HCV inh, HCMV inh, Marburg entry inh, Lassa entry inh)
COc1ccccc1CN1C[C@@H]2C[C@@H](c3ccccc3C)N3CCC[C@@]23C1=O	HCV inh inconclusive (no result: Marburg entry inh, Lassa entry inh)
O=C(NC1CCCCC1)OC[C@@H]1CSCCS(=O)(=O)N1	Lassa entry inh inconclusive (no result: FBPA Giardia inh, HCV inh, Marburg entry inh, FMDV inh)
Clc1ccc(Nc2ncnc3ccc(Br)cc23)cc1	HCV inh inconclusive, HCMV inh -83.0, Marburg entry inh inconclusive (no result: FMDV inh)
CCN(CC)S(=O)(=O)c1cc(NC(=O)C2CC(=O)N(Cc3ccccc3)C2)ccc1Cl (centres undefined)	HCV inh 11µM, HCMV inh -63, FMDV inh 11µM (no result: FBPA Giardia inh, Marburg entry inh, Lassa entry inh)

Screens (PubChem)
